PubChem BioAssay
Activity calls are given as the source filed them.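 Rule for the calls: active = Her2 level under about 52% in both replicate screens, with viability over 70% of control (limit read from the data); inconclusive = Her2 under the limit in one screen only, or viability under 70%; inactive = Her2 level above the set limit.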

Test system: not listed separately
Assay: reducers of endogenous Her2 protein level, primary screen, SKBR3 breast tumor cells, AlphaScreen, ATP viability (AID 461);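 for Her2 level: lower value means less Her2 protein in the cells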;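 for viability: percent of carrier control wells set as 100% viability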
Conditions: 18-24 h, measured here: SKBR3 viability, ATP luminescence, at 10 µM
In the case of `CCOc1ccccc1CNC(=O)CCN1C(=O)COc2ccccc21`, the viability is reported as 104%.
Work on `CCOc1ccccc1CN1C(=O)c2ccccc2C1C(=O)NCC1CCCO1` (stereo not given) yielded a viability of 104%.
`O=C(CCCc1cccs1)Nc1nc2c(s1)CCCC2` showed a viability of 86.5%.
For `COc1ccc(-c2noc(CCCC(=O)O)n2)cc1`, the viability was 130%.
Compound `CCCN(Cc1cc2cc(C)ccc2[nH]c1=O)C(=O)c1cccc(OC)c1` has a viability of 114%.
`COC(=O)c1cnc2c(C(F)(F)F)cccc2c1OC` showed a viability of 104%.
Compound `COc1ccccc1Nc1ccc(C(=O)NC2CCCCC2)cn1` has a viability of 100%.
For `COc1cccc(C(=O)Nc2ncc3c(n2)CC(C)CC3=O)c1` (stereo not given), the viability was 97.5%.
Work on `Cc1ccc(-n2c(Cn3cnc4ccccc43)nnc2SCC(=O)O)cc1` yielded a viability of 102%.
For `COCCNc1oc(-c2ccc(C)cc2)nc1C#N`, the viability was 102%.
Work on `c1cn(C23CC4CC(CC(C4)C2)C3)cn1` yielded a viability of 113%.
Work on `CCN(Cc1cc2ccccc2[nH]c1=O)S(=O)(=O)c1ccccc1` yielded a viability of 110%.
In the case of `CCCCn1nc(C(=O)N2CCc3ccccc32)c2ccccc2c1=O`, the viability is reported as 81.5%.
Compound `Cc1ccc(NCc2nnc(SCC(=O)N3CCCCC3)n2CC2CCCO2)c(C)c1` (stereo not given) has a viability of 94.5%.
In the case of `COC(=O)c1[nH]c2ccc(F)cc2c1NS(=O)(=O)c1ccc(OC)cc1OC`, the viability is reported as 79%.
`O=c1cc(COn2nnc3ccc(C(F)(F)F)cc32)nc2sccn12` showed a viability of 89.5%.
`CS(=O)(=O)N1CCCC(C(=O)NCCCN2CCc3ccccc3C2)C1` (stereo not given) gave a viability of 93%.
In the case of `CCNc1nc(N2CCOCC2)nc(N(c2ccccc2)c2ccccc2)n1`, the viability is reported as 80.5%.
`NC(=O)CSc1nnc(-c2cc3ccccc3o2)n1Cc1ccccc1` gave a viability of 92.5%.
With `CS(=O)(=O)Nc1ccc(C(=O)NCc2ccco2)cc1` the viability was 88.5%.
`Cc1cc(C)c2[nH]c(=O)c(C(c3nnnn3Cc3ccc4c(c3)OCO4)N3CCC(C)CC3)cc2c1` (stereo not given) gave a viability of 90%.
`Cc1ccc(CNC(=O)CSc2n[nH]c(N)n2)cc1` showed a viability of 100%.
In the case of `C=C(C)Cn1c(N2CCN(CC)CC2)nc2c1c(=O)[nH]c(=O)n2C`, the viability is reported as 99.5%.
For `Cc1cc(C(=O)CN2C(=O)c3ccccc3C2=O)c(C)n1Cc1cccs1`, the viability was 122%.
For `Cc1ccc2nc(NCCCN3CCOCC3)c(C=NCCCN3CCOCC3)c(=O)n2c1`, the viability was 102%.
With `O=C(Cn1cnc2ccccc2c1=O)NCCC(=O)N1CCN(c2ccccc2)CC1` the viability was 90.5%.
Work on `O=C(C1CCC1)N1CCc2cc(S(=O)(=O)N3CCc4ccccc4C3)ccc21` yielded a viability of 88%.
With `CCC(=O)N1CCc2cc(Br)cc(S(=O)(=O)CCC(=O)NCC3CCCO3)c21` (stereo not given) the viability was 118%.
With `Cc1nc2ccccc2n1CCC(=O)Nc1cccc(F)c1` the viability was 88%.
In the case of `CN(C)C(=O)N1CCC(C(=O)NC2CCCCCCC2)CC1`, the viability is reported as 90%.
`O=C(CSCCSCC(=O)c1ccco1)c1ccco1` showed a viability of 83.5%.
With `O=c1cnnc(NCc2ccccc2)[nH]1` the viability was 88.5%.
`COc1ccccc1C1CC(c2ccc(C)cc2)Nc2ncnn21` (stereo not given) showed a viability of 107%.
`O=c1cc(CSc2ccccn2)c2ccccc2[nH]1` gave a viability of 91.5%.
In the case of `COC(=O)CC1SC(=O)NC1=O` (stereo not given), the viability is reported as 110%.
`Cc1ccc(C)c(N2CCN(S(=O)(=O)c3ccc4c(c3)OCCO4)CC2)c1` showed a viability of 97.5%.
With `O=C(NCCC1=CCCCC1)c1cc2c(s1)CS(=O)(=O)C2` the viability was 114%.
`Cc1c(C(=O)OC(C)C)[nH]c2c1C(=O)CCC2` gave a viability of 96.5%.
In the case of `Cc1cc(NCCN2CCCCC2)n2c(nc3ccccc32)c1C#N`, the viability is reported as 87.5%.
`CCOC(=O)Cn1nc(-c2ccc(C)cc2)ccc1=O` showed a viability of 99%.

Biological target: Receptor tyrosine-protein kinase erbB-2 (Homo sapiens) (UniProt P04626)
Sequence (P04626 whole entry, looked up): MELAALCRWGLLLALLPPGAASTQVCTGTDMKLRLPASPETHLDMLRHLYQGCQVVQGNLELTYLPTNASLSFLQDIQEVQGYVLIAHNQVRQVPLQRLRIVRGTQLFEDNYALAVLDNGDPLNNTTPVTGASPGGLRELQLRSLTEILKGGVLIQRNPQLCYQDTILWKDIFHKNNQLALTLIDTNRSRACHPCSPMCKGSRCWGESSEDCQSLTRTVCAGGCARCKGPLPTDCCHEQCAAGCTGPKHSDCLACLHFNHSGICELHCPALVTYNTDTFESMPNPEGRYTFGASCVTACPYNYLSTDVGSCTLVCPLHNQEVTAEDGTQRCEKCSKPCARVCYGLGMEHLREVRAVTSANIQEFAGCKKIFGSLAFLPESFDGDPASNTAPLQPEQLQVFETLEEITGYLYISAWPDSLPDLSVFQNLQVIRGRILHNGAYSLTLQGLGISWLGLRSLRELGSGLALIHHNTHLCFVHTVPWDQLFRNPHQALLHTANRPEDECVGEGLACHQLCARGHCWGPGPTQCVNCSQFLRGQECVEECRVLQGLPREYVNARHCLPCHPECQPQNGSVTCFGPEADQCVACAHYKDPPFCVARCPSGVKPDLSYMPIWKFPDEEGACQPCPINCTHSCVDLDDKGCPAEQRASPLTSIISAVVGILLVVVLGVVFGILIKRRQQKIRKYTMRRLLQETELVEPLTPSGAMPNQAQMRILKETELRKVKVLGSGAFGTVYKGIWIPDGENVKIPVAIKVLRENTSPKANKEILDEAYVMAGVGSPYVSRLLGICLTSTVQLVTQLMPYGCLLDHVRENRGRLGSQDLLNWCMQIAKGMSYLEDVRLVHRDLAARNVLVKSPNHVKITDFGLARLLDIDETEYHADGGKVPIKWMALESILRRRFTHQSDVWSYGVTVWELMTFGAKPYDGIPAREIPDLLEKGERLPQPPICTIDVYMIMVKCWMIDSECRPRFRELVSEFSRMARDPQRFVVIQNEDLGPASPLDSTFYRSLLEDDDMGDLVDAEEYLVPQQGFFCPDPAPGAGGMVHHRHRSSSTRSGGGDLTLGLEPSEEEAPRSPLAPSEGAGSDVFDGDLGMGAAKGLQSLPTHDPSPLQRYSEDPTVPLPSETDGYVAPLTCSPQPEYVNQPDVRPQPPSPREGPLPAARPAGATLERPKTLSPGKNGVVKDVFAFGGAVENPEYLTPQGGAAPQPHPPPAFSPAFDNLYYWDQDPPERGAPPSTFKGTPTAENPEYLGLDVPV
Assay: as above
Conditions: 18-24 h, at 10 µM, stronger effect = lower value
In the case of `CCOc1ccccc1CNC(=O)CCN1C(=O)COc2ccccc21`, the Her2 level is reported as 110% (inactive).
With `CCOc1ccccc1CN1C(=O)c2ccccc2C1C(=O)NCC1CCCO1` (stereo not given) the Her2 level was 104% (inactive).
With `O=C(CCCc1cccs1)Nc1nc2c(s1)CCCC2` the Her2 level was 74% (inactive).
With `COc1ccc(-c2noc(CCCC(=O)O)n2)cc1` the Her2 level was 91.5% (inactive).
In the case of `CCCN(Cc1cc2cc(C)ccc2[nH]c1=O)C(=O)c1cccc(OC)c1`, the Her2 level is reported as 91% (inactive).
For `COC(=O)c1cnc2c(C(F)(F)F)cccc2c1OC`, the Her2 level was 106% (inactive).
In the case of `COc1ccccc1Nc1ccc(C(=O)NC2CCCCC2)cn1`, the Her2 level is reported as 96% (inactive).
In the case of `COc1cccc(C(=O)Nc2ncc3c(n2)CC(C)CC3=O)c1` (stereo not given), the Her2 level is reported as 88.5% (inactive).
With `Cc1ccc(-n2c(Cn3cnc4ccccc43)nnc2SCC(=O)O)cc1` the Her2 level was 108% (inactive).
For `COCCNc1oc(-c2ccc(C)cc2)nc1C#N`, the Her2 level was 81% (inactive).
In the case of `c1cn(C23CC4CC(CC(C4)C2)C3)cn1`, the Her2 level is reported as 88% (inactive).
For `CCN(Cc1cc2ccccc2[nH]c1=O)S(=O)(=O)c1ccccc1`, the Her2 level was 112% (inactive).
In the case of `CCCCn1nc(C(=O)N2CCc3ccccc32)c2ccccc2c1=O`, the Her2 level is reported as 110% (inactive).
With `Cc1ccc(NCc2nnc(SCC(=O)N3CCCCC3)n2CC2CCCO2)c(C)c1` (stereo not given) the Her2 level was 99% (inactive).
For `COC(=O)c1[nH]c2ccc(F)cc2c1NS(=O)(=O)c1ccc(OC)cc1OC`, the Her2 level was 75% (inactive).
With `O=c1cc(COn2nnc3ccc(C(F)(F)F)cc32)nc2sccn12` the Her2 level was 91.5% (inactive).
For `CS(=O)(=O)N1CCCC(C(=O)NCCCN2CCc3ccccc3C2)C1` (stereo not given), the Her2 level was 102% (inactive).
In the case of `CCNc1nc(N2CCOCC2)nc(N(c2ccccc2)c2ccccc2)n1`, the Her2 level is reported as 97% (inactive).
For `NC(=O)CSc1nnc(-c2cc3ccccc3o2)n1Cc1ccccc1`, the Her2 level was 81.5% (inactive).
With `CS(=O)(=O)Nc1ccc(C(=O)NCc2ccco2)cc1` the Her2 level was 106% (inactive).
For `Cc1cc(C)c2[nH]c(=O)c(C(c3nnnn3Cc3ccc4c(c3)OCO4)N3CCC(C)CC3)cc2c1` (stereo not given), the Her2 level was 106% (inactive).
For `Cc1ccc(CNC(=O)CSc2n[nH]c(N)n2)cc1`, the Her2 level was 99.5% (inactive).
With `C=C(C)Cn1c(N2CCN(CC)CC2)nc2c1c(=O)[nH]c(=O)n2C` the Her2 level was 99.5% (inactive).
In the case of `Cc1cc(C(=O)CN2C(=O)c3ccccc3C2=O)c(C)n1Cc1cccs1`, the Her2 level is reported as 99% (inactive).
With `Cc1ccc2nc(NCCCN3CCOCC3)c(C=NCCCN3CCOCC3)c(=O)n2c1` the Her2 level was 84% (inactive).
For `O=C(Cn1cnc2ccccc2c1=O)NCCC(=O)N1CCN(c2ccccc2)CC1`, the Her2 level was 83.5% (inactive).
With `O=C(C1CCC1)N1CCc2cc(S(=O)(=O)N3CCc4ccccc4C3)ccc21` the Her2 level was 97% (inactive).
In the case of `CCC(=O)N1CCc2cc(Br)cc(S(=O)(=O)CCC(=O)NCC3CCCO3)c21` (stereo not given), the Her2 level is reported as 90% (inactive).
For `Cc1nc2ccccc2n1CCC(=O)Nc1cccc(F)c1`, the Her2 level was 90% (inactive).
In the case of `CN(C)C(=O)N1CCC(C(=O)NC2CCCCCCC2)CC1`, the Her2 level is reported as 112% (inactive).
In the case of `O=C(CSCCSCC(=O)c1ccco1)c1ccco1`, the Her2 level is reported as 96% (inactive).
With `O=c1cnnc(NCc2ccccc2)[nH]1` the Her2 level was 108% (inactive).
With `COc1ccccc1C1CC(c2ccc(C)cc2)Nc2ncnn21` (stereo not given) the Her2 level was 116% (inactive).
With `O=c1cc(CSc2ccccn2)c2ccccc2[nH]1` the Her2 level was 76% (inactive).
With `COC(=O)CC1SC(=O)NC1=O` (stereo not given) the Her2 level was 120% (inactive).
For `Cc1ccc(C)c(N2CCN(S(=O)(=O)c3ccc4c(c3)OCCO4)CC2)c1`, the Her2 level was 96.5% (inactive).
In the case of `O=C(NCCC1=CCCCC1)c1cc2c(s1)CS(=O)(=O)C2`, the Her2 level is reported as 93.5% (inactive).
In the case of `Cc1c(C(=O)OC(C)C)[nH]c2c1C(=O)CCC2`, the Her2 level is reported as 104% (inactive).
For `Cc1cc(NCCN2CCCCC2)n2c(nc3ccccc32)c1C#N`, the Her2 level was 65.5% (inactive).
For `CCOC(=O)Cn1nc(-c2ccc(C)cc2)ccc1=O`, the Her2 level was 115% (inactive).
